The text below walks through data of PubChem BioAssay (Tox21).

The target of assay [1] is Progesterone receptor (Homo sapiens) (UniProt P06401). Briefly: qHTS assay to identify small molecule agonists of the progesterone receptor (PR) signaling pathway (AID 1346784; calls by dose curve; further: nearly all actives have a fitted effect of over 30% in size). The procedure, abridged:
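Compounds were tested for PR agonism in HEK 293T cells bearing a beta-lactamase gene under UAS control. Treatment lasted 16 hr at 37C; signal came from fluorescence of a FRET substrate.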
For orientation: Quantitative high-throughput screening tests each substance at several concentrations.

The target is the same in assay [2]. Put plainly: qHTS assay to identify small molecule antagonists of the progesterone receptor (PR) signaling pathway (AID 1346795; active means well fitted inhibition curve with a large enough effect in the signal ratio in the repeat runs, not every such curve was filed as active; the % refers to the signal ratio; further: potency means the concentration at half of the fitted maximal effect). The procedure, abridged:
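In HEK293T cells bearing the PR-UAS-bla reporter, compound effects on promegestone-driven (1 nM) beta-lactamase expression are assessed after 16 hr using a fluorescent FRET substrate incubated 2 hr at room temperature.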

Assay [3] in a line: qHTS assay to identify small molecule agonists of the progesterone receptor (PR) signaling pathway - cell viability counter screen (AID 1346799; calls by dose curve; further: nearly all actives have a fitted effect of over 45% in size; further: potency means the concentration at half of the fitted maximal effect). The procedure, abridged: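 Here, 3,000 PR-UAS-bla HEK293T cells per well were treated with compounds for 16 hr after a 6 hr preincubation at 37C and 5% CO2; cell viability is the CellTiter-Glo luminescence signal.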
Assay [4] is described as follows: qHTS assay to identify small molecule antagonists of the TGF-beta/Smad signaling pathway - cell viability counter screen (AID 1346824). Further: nearly all actives have a fitted effect of over 50% in size. Summed up:
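Cytotoxicity counter-screen run in the same wells as the beta-lactamase Smad reporter read: CellTiter-Glo luminescence after 30 min at room temperature. HEK 293T SBE-bla cells had 5 hr compound exposure at 37 C with TGF-beta1 (0.25 ng/mL stock).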

Assay [5] is described as follows: qHTS assay to identify small molecule agonists of the TGF-beta/Smad signaling pathway - cell viability counter screen (AID 1346829). Further: top concentration of the series differs between compounds; nearly all actives have a fitted effect of over 45% in size. The procedure, abridged: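 Luminescence from CellTiter-Glo, read after a 30 min room-temperature incubation, gives cell viability of SBE-bla HEK 293T cells treated 5 hr with compounds at 37 C.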
A short description of assay [6]: qHTS assay to identify small molecule agonists of the TGF-beta/Smad signaling pathway (AID 1346859; active means well fitted activation curve with a large enough effect in the signal ratio in the repeat runs, not every such curve was filed as active; the % refers to the signal ratio; further: series mostly up to about 77 µM). The procedure, abridged: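 Each well held 4,000 SBE-bla HEK 293T cells incubated overnight before compound addition; 5 hr later the cleavable FRET substrate went on for 2 hr at room temperature, and fluorescence was read at two emissions.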
The target of assay [7] is Thyrotropin-releasing hormone receptor (Homo sapiens) (UniProt P34981). Briefly: qHTS assay to identify small molecule antagonists of the thyrotropin-releasing hormone receptor (TRHR) signaling pathway (AID 1346877; active means well fitted inhibition curve with a large enough effect in the repeat runs, not every such curve was filed as active; further: series mostly up to about 51 µM). The procedure, abridged:
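Antagonist mode: after a 5 min room-temperature compound exposure, cells were stimulated with 1 nM (final) TRH. Dye-loaded TRHR-HEK293 cells were used, and calcium-dependent fluorescence was followed for 3 min, with 15-point titrations run in triplicate.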

Assay [8] has the same target. Put plainly: qHTS assay to identify small molecule agonists of the thyrotropin-releasing hormone receptor (TRHR) signaling pathway (AID 1346891; calls by dose curve; further: series mostly up to about 58 µM). Summed up:
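Screening of agonists relied on calcium signalling in HEK293 cells expressing human TRHR: dye loading 2 h at 37 °C preceded compound addition and a 3-min fluorescence time course.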

Assay [9] is described as follows: Human pregnane X receptor (PXR) small molecule agonists, qHTS cell viability counter screen (AID 1346977). Further: nearly all actives have a fitted effect of over 50% in size. The procedure, abridged:
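Tox21 qHTS format; PXR-Luc HepG2, 2,000/well, charcoal-stripped FBS 5%. Cpd exposure 24hr. Read: CellTiter-Fluor fluorescence, multiplexed with luciferase.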

A short description of assay [10]: Caspase-3/7 induction in HepG2 cells by small molecules, qHTS assay (AID 1346978). Further: nearly all actives have a fitted effect of over 15% in size. Summed up:
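Caspase-3/7 induction was measured by Caspase-Glo 3/7 luminescence (30 min, room temperature) after a 17 hr compound exposure of wild-type HepG2 cells seeded at 2,000 per well and pre-incubated 5 hr.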

A short description of assay [11]: Caspase-3/7 induction in CHO-K1 cells by small molecules, qHTS assay (AID 1346980). Further: nearly all actives have a fitted effect of over 15% in size. Summed up:
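Luminescent Caspase-Glo 3/7 read (30min, room temperature) quantified apoptosis induction. Cells were wild-type CHO-K1, treated with compound for 17hr at 37 C and 5% CO2.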

The nature of assay [12]: Caspase-3/7 induction in HepG2 cells by small molecules, qHTS cell viability counter screen (AID 1346981). Further: series mostly up to about 92 µM; nearly all actives have a fitted effect of over 30% in size. The procedure, abridged:
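CellTiter-Fluor fluorescence measured viability in the same wells used for Caspase-Glo 3/7. HepG2 (wild type) at 2,000 cells/well were pre-incubated 5 hr, dosed, and given reagent at 16 hr, with 1 hr further at 37C.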

Assay [13] has as its target Nuclear receptor subfamily 1 group I member 2 (Homo sapiens) (UniProt O75469). Briefly: Human pregnane X receptor (PXR) small molecule agonists, qHTS assay (AID 1346982). Further: nearly all actives have a fitted effect of over 35% in size. Further: potency means the concentration at half of the fitted maximal effect. The procedure, abridged: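 Agonist mode: luminescence from ONE-Glo after 24 h compound exposure at 37C in HepG2 cells carrying hPXR-responsive CYP3A4 luciferase, plated in charcoal-stripped serum medium 5 h beforehand.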

Assay [14] addresses Nuclear receptor subfamily 1 group I member 2 (Rattus norvegicus) (UniProt Q9R1A7). Briefly: Rat pregnane X receptor (rPXR) activation by small molecules, qHTS assay (AID 1346983). Further: nearly all actives have a fitted effect of over 20% in size. Particulars: rPXR luciferase reporter cells, One-Glo luminescence, 24 h; max activation: hits give high values. Summed up:
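Luminescent readout (One-Glo luciferase, 30 min room temperature) followed 24 hr compound treatment at 37 C of rPXR cells plated 2,000 per well and preincubated 5hr; qHTS format with compounds delivered in DMSO.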

The target of assay [15] is Nuclear receptor subfamily 1 group I member 2 (Homo sapiens) (UniProt O75469). Briefly: CYP3A4 induction through human pregnane X receptor (PXR) by small molecules, qHTS assay (AID 1346984). Further: nearly all actives have a fitted effect of over 40% in size. Summed up:
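Read-out is luminescence after One-Glo addition, following a 3 hr, 37C incubation with Luciferin-IPA CYP3A4 substrate (3uM final). Before that, compounds were on DPX-2 cells (HepG2 co-transfected with PXR element plus CYP3A4-promoter luciferase) for 24 hr at 37C.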

Assay [16] can be described thus: Caspase-3/7 induction in CHO-K1 cells by small molecules, qHTS cell viability counter screen (AID 1346979). Further: nearly all actives have a fitted effect of over 35% in size. Further: potency means the concentration at half of the fitted maximal effect. Summed up: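 CellTiter-Fluor viability check, qHTS format: wild-type CHO-K1, 16hr compound treatment, 1hr reagent incubation, fluorescence read.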
Assay [17] has as its target Cytochrome P450 2D6 (Homo sapiens) (UniProt P10635). Put plainly: Cytochrome P450 Family 2 Subfamily D Member 6 (CYP2D6) small molecule antagonists: luciferase reporter qHTS assay (AID 1671196). Further: nearly all actives have a fitted effect of over 50% in size. Further: potency means the concentration at half of the fitted maximal effect. The procedure, abridged: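 CYP2D6 activity was followed as luminescence from its luciferin product after a 1 h NADPH-driven reaction at room temperature. Enzyme-substrate mix and compound were pre-incubated for 10 min, and the signal was read 20 min after adding detection reagent.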

For assay [18], the target named is Cytochrome P450 2C19 (Homo sapiens) (UniProt P33261). Briefly: Cytochrome P450 Family 2 Subfamily C Member 19 (CYP2C19) small molecule antagonists: luciferase reporter qHTS assay (AID 1671197). Further: nearly all actives have a fitted effect of over 65% in size. Further: potency means the concentration at half of the fitted maximal effect. The procedure, abridged: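 CYP2C19 P450-Glo, 1536-well qHTS. Cpd + enzyme/proluciferin substrate 10 min RT; + NADPH regen, 37C 1 h; stop with luciferin detection reagent, 20 min RT, luminescence (RLU). Pos ctrl ketoconazole.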
On the technique in general: In a reporter assay the amount or activity of a reporter protein is the signal.

The target of assay [19] is Nuclear receptor subfamily 1 group I member 2 (Homo sapiens) (UniProt O75469). Put plainly: Human pregnane X receptor (PXR) activation by small molecules, qHTS assay (AID 1346985). Further: nearly all actives have a fitted effect of over 40% in size. The procedure, abridged:
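DPX-2 cells (HepG2 co-transfected with a PXR response element and a CYP3A4-promoter luciferase construct) were seeded at 2,000 per well, rested 5 hr at 37C, then exposed to DMSO-dissolved compounds for 24 hr. Activation was read as luciferase luminescence.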

Assay [20] can be described thus: qHTS assay to identify small molecule antagonists of the progesterone receptor (PR) signaling pathway - cell viability counter screen (AID 1346798). Further: series mostly up to about 92 µM; nearly all actives have a fitted effect of over 50% in size. The procedure, abridged: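 Following a 4 hr attachment, PR-UAS-bla HEK293T cells in charcoal-stripped FBS medium were exposed to compounds with R5020 for 16 hr; CellTiter-Glo was added and luminescence read after 30 min at room temperature.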

Several values for one entry are separate records, joined by “and”; a condition that tells them apart may be missing. Equal values may be shown once. Unmarked numbers belong to inactive results. Records with an inconclusive call do not appear. Activity calls are given as the source filed them. Unless noted, the call rests on the fitted dose curve; in most records, active means well fitted curve in the direction sought with a large enough effect in the repeat runs; inconclusive means weak or mixed curves; inactive means no such curve, though single readings can be large; an effect the other way counts as inactive or inconclusive.
On the % scale 0 is the no-effect control and ±100 the full control effect.

Sequence of Cytochrome P450 2D6 (Homo sapiens) (P10635 whole entry, looked up): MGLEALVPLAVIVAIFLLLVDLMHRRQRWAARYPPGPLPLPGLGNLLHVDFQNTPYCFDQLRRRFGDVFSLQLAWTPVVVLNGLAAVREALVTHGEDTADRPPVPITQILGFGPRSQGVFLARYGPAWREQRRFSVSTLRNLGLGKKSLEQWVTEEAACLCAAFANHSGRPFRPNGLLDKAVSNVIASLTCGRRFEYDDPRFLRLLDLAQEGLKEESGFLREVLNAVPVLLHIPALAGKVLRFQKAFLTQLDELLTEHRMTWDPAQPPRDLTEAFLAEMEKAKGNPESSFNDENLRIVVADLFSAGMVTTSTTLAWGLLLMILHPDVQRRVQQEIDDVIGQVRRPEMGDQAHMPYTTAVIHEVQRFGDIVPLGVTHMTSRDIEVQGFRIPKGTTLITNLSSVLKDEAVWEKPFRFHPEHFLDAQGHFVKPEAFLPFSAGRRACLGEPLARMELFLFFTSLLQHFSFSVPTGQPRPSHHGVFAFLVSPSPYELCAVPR
Sequence of Nuclear receptor subfamily 1 group I member 2 (Rattus norvegicus) (Q9R1A7 whole entry, looked up): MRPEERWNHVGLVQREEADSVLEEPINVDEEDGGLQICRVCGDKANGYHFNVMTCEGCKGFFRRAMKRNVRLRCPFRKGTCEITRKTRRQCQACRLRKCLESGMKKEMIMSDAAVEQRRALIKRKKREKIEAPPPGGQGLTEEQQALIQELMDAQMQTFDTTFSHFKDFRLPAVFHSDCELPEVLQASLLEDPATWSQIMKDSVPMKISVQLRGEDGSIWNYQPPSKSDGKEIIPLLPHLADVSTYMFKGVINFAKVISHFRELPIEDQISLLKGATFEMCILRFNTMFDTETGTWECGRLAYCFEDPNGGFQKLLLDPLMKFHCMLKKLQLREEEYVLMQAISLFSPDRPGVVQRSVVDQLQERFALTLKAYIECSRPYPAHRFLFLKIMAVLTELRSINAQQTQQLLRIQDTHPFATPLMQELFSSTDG
Sequence of Thyrotropin-releasing hormone receptor (Homo sapiens) (P34981 whole entry, looked up): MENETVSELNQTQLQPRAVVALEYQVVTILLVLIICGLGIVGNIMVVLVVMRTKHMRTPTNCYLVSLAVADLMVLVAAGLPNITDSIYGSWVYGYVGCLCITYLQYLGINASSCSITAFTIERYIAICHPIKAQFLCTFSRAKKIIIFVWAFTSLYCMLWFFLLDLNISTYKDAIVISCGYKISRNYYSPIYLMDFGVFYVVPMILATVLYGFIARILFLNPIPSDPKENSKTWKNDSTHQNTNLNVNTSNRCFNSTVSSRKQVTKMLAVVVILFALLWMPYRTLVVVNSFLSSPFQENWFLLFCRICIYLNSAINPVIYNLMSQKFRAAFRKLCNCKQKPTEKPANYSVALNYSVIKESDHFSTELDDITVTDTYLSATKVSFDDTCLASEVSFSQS
Sequence of Progesterone receptor (Homo sapiens) (P06401 whole entry, looked up): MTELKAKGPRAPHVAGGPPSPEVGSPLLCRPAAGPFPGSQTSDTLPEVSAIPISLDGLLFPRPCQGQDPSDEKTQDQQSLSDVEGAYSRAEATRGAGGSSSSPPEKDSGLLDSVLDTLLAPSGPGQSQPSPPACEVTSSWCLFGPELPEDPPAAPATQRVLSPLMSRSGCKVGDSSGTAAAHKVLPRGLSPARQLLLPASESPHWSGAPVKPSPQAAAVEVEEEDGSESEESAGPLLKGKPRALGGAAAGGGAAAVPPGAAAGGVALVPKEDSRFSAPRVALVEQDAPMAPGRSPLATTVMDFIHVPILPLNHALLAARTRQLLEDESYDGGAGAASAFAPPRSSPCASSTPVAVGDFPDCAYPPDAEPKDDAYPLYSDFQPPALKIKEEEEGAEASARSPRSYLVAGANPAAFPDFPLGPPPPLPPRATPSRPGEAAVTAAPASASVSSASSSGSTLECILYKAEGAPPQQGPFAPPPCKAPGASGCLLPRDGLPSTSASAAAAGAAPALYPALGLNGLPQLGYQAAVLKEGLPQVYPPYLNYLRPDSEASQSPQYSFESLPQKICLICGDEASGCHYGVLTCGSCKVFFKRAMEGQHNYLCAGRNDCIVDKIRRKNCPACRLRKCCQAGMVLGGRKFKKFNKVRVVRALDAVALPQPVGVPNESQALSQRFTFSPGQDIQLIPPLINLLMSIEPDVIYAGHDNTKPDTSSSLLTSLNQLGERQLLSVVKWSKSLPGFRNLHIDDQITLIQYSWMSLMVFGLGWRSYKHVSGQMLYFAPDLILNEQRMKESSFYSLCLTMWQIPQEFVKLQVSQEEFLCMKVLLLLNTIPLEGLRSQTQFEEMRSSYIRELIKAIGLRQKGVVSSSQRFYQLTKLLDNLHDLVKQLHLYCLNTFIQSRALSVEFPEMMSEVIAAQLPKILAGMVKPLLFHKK
Sequence of Nuclear receptor subfamily 1 group I member 2 (Homo sapiens) (O75469 whole entry, looked up): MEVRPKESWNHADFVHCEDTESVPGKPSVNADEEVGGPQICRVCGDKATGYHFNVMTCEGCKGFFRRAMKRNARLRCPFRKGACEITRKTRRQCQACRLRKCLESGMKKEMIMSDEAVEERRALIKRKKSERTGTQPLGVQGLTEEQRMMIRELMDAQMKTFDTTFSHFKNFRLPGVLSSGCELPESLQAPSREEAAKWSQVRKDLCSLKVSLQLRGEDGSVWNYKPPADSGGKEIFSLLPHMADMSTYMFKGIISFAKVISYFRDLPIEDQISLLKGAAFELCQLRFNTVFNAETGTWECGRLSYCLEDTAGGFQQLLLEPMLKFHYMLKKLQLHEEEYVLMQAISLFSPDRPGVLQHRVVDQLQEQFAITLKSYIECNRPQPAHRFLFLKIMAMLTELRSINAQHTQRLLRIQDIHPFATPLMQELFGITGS
Sequence of Cytochrome P450 2C19 (Homo sapiens) (P33261 whole entry, looked up): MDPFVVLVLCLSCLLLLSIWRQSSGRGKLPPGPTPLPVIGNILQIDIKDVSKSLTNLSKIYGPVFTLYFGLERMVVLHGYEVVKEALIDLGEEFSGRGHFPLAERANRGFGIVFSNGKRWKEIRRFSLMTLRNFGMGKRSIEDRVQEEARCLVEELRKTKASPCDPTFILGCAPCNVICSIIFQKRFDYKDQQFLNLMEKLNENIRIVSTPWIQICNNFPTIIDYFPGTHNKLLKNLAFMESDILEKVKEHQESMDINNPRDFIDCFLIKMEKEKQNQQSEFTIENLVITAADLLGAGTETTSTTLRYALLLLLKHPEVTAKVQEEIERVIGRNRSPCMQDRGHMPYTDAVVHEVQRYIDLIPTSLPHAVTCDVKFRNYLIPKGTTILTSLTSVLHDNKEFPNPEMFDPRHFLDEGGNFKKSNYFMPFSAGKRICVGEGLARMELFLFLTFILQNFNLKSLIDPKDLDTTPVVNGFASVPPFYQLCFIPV

`Oc1ccc(C(O)CNCCCCCCNCC(O)c2ccc(O)c(O)c2)cc1O` (configuration not stated): the outcome in [1], in assay [6], in assay [7] and in assay [10] was inactive. The Potency result in [2], in assay [3], in assay [4], in assay [5], in assay [8] and in [9] was “inactive” throughout. In addition, the Potency result in assay [11], in assay [12], in [13] and in assay [15] was “inactive” in each case. In assay [14], the max activation is -3.6%.

On to `CN(C)CC/C=C1\c2ccccc2COc2ccccc21`, for which the outcome in [1], in assay [6], in [7] and in [10] was inactive. The Potency entry in assay [2], in assay [4], in assay [5], in assay [8], in [16] and in assay [11] was “inactive” each time. Further, in assay [12], the Potency result was “inactive”.

Regarding `O=C=NC1CCC(CC2CCC(N=C=O)CC2)CC1` (configuration not stated), the call in assay [1], in assay [6], in assay [7] and in [10] was inactive. For the same compound, the Potency result in assay [2], in [4], in assay [5], in assay [8], in assay [16] and in assay [11] was “inactive” throughout. Further, the Potency entry in [12] is “inactive”. Moreover, the Potency in assay [3] was 8.63 µM (active); in [17] it was 35.6 µM (active); in assay [18], 79.6 µM (active).

Consider `CC(=O)N(O)CCCCCNC(=O)CCC(=O)N(O)CCCCCNC(=O)CCC(=O)N(O)CCCCCN`, for which the call in [1], in assay [6] and in assay [7] was inactive. The Potency result in assay [2], in [3], in assay [4], in assay [5], in assay [8] and in assay [9] was “inactive” throughout. Further, the Potency entry in [16], in assay [11], in assay [12], in assay [13], in assay [15] and in [19] was “inactive” throughout. Besides, the Potency entry in [18] is “inactive”. Further, the max activation in assay [14] is -2.68%.

On to `O=C(c1ccc(O)cc1)c1ccc(O)cc1`, for which the result in assay [1], in [6], in assay [7] and in [10] was inactive. Also, the Potency in assay [2] is 48.6 µM (active); in assay [13] it was 54.5 µM (active); in assay [18] it was 39.9 µM (active). Further, the Potency result in assay [4], in [5], in [8], in [16], in [11] and in [12] was “inactive” throughout.

Turning to `CN(C)C/C=C(/c1ccc(Br)cc1)c1cccnc1`, the call in assay [1], in assay [6], in assay [7] and in [10] was inactive. For the same compound, the Potency entry in assay [2], in [3], in assay [5], in assay [8], in [16] and in assay [11] was “inactive” throughout. In assay [12], the Potency result was “inactive”. In addition, in assay [14], the max activation was -0.374%.

`Cn1sccc1=O`: the outcome in assay [1], in assay [6], in assay [7] and in assay [10] was inactive. Also, the Potency result in assay [2], in assay [20], in [5], in assay [8], in [11] and in assay [12] was “inactive” in each case. For the same compound, the Potency entry in [17] was “inactive”. For the same compound, the Potency in [16] is 30.6 µM (active) and 43.3 µM (active); in assay [13] it was 30.6 µM (active) and 61.1 µM (active).

For `CCOc1nc2cccc(C(=O)O)c2n1Cc1ccc(-c2ccccc2-c2nn[nH]n2)cc1`, the outcome in [1], in assay [6] and in assay [10] was inactive. Besides, the Potency result in [2], in assay [3], in [4], in assay [5], in assay [16] and in [11] was “inactive” in each case. Also, the Potency entry in [12] and in assay [13] was “inactive” in each case. The max activation in assay [14] was -0.587%.
